Counter-ions that a name gives are not always drawn. Whole data set: some 2,800 compounds, median “cell viability relative to vehicle” near 1.1, cut for the lowest 2% near 0.19. The sample as a whole holds a higher share of the lowest values than the screen did.
System: NCI-H2228 parental
Experiment: cell viability relative to vehicle (fraction of vehicle); NCI-H2228 is an ALK-positive lung cancer line and DTP means drug-tolerant persister; higher = less growth inhibition
Conditions: 100 nM; treatment time 6 days
Summary of the method: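 Values give cell viability as a fraction of vehicle-treated cells. Parental and drug-tolerant persister NCI-H2228 cells (persisters made with 1000 nM of a targeted drug for 13 days) were exposed in 384-well plates to the 3114-agent TargetMol anti-cancer compound library at 100 nM, with DMSO as vehicle. ATP was then read after 6 days by the CellTiter-Glo 3D Cell Viability Assay.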

| Structure (SMILES) | cell viability |
| --- | --- |
| Oc1cc(O)cc(/C=C/c2ccc(O)cc2O)c1 [Oxyresveratrol] | 0.982 |
| COc1cc([C@@H]2c3cc4c(cc3[C@@H](O)[C@H]3COC(=O)[C@H]23)OCO4)cc(OC)c1O [4'-Demethylepipodophyllotoxin] | 0.402 |
| CN[C@@H](Cc1c[nH]c2ccccc12)C(=O)O [Abrine] | 1.08 |
| Cn1c(CCCCCCC(=O)NO)nc2cc(N(CCCl)CCCl)ccc21 [Minomustine] | 1.12 |
| C[C@H](Nc1ncnc2[nH]cnc12)c1nc2ccc(F)cc2c(=O)n1-c1ccccc1 [Acalisib] | 1.02 |
| Cc1c([C@H](C)[C@@H]2NC[C@@H](C)C[C@H]2O)ccc2c1C[C@H]1[C@H]2CC=C2C[C@@H](O)CC[C@@]21C [Veratramine] | 1.12 |
| Cn1c(COP(=O)(NCCBr)NCCBr)cnc1[N+](=O)[O-] [Evofosfamide] | 1.15 |
| Clc1ccc(OC[C@H]2CCN2)cn1 [Tebanicline hydrochloride] | 1.12 |
| C/C(=C\c1csc(C)n1)[C@@H]1C[C@@H]2O[C@]2(C)CCC[C@H](C)[C@H](O)[C@@H](C)C(=O)C(C)(C)[C@@H](O)CC(=O)O1 [Epothilone B] | 0.141 |
| N#Cc1c(Oc2cccc(OS(=O)(=O)CCCC(F)(F)F)c2)cccc1C(F)(F)F | 1.01 |
| CN1[C@H]2C[C@H](OC(=O)[C@H](CO)c3ccccc3)C[C@@H]1[C@@H](O)C2 [Anisodamine] | 1.1 |
| CN(C(=O)/C=C/c1ccoc1)[C@@H]1CC[C@@]2(O)[C@H]3Cc4ccc(O)c5c4[C@@]2(CCN3CC2CC2)[C@H]1O5 [Nalfurafine hydrochloride] | 0.993 |
| C=C1CC[C@H]2[C@@H](/C=C(\C)C(=O)[C@@]3(O)C[C@H](C)[C@H](O)[C@@H]3[C@@H]1O)C2(C)C [Lathyrol] | 1.09 |
| C[C@]12CC[C@H](O)C[C@H]1CC[C@@H]1[C@@H]2CC[C@]2(C)[C@@H](c3ccc(=O)oc3)CC[C@]12O [Bufalin] | 0.423 |
| O=C(CBr)c1ccc(O)cc1 [PTP Inhibitor I] | 1.01 |
| Clc1ccc(C(OCCN2CCCCC2)c2ccccc2)cc1 (stereo not given) [Cloperastine hydrochloride] | 1.15 |
| O=C(O)CCCCCCCCCO [10-Hydroxydecanoic Acid] | 1.17 |
| C[C@@]12C[C@@H](c3ccoc3)OC(=O)[C@@H]1CC[C@]1(C)[C@H]2[C@@H]2C=C[C@@]1(O)C(=O)O2 [Columbin] | 1.06 |

| Structure (SMILES) | cell viability |
| --- | --- |
| C/C(=C\c1csc(C)n1)[C@@H]1C[C@@H]2O[C@@H]2CCC[C@H](C)[C@H](O)[C@@H](C)C(=O)C(C)(C)[C@@H](O)CC(=O)O1 [Epothilone A] | 0.0991 |
| C[C@H]1CCC/C=C/[C@@H]2C[C@H](O)C[C@H]2[C@H](O)/C=C/C(=O)O1 [Brefeldin A] | 0.0967 |
| CC(=O)OC(C)(C)/C=C/C(=O)[C@](C)(O)[C@H]1[C@H](O)C[C@@]2(C)[C@@H]3CC=C4[C@H](C[C@H](O)C(=O)C4(C)C)[C@]3(C)C(=O)C[C@]12C [Cucurbitacin B] | 0.223 |
| C/C=C(\C)C(=O)N[C@@H](c1ccccc1)[C@@H](O)C(=O)O[C@H]1C[C@@]2(O)[C@@H](OC(=O)c3ccccc3)[C@@H]3[C@]4(OC(C)=O)CO[C@@H]4C[C@H](O)[C@@]3(C)C(=O)[C@H](OC(C)=O)C(=C1C)C2(C)C [Cephalomannine] | 0.129 |
| CC(=O)OC12COC1CC(O)C1(C)C(=O)C(O)C3=C(C)C(O)CC(O)(C(OC(=O)c4ccccc4)C21)C3(C)C (stereo not given) [10-Deacetylbaccatin III] | 1.13 |
| CC[C@@]1(O)C(=O)OCc2c1cc1n(c2=O)Cc2cc3ccccc3nc2-1 [(S)-(+)-Camptothecin] | 0.0882 |
| CC(=O)O[C@H]1C(=O)[C@@]2(C)[C@H]([C@H](OC(=O)c3ccccc3)[C@]3(O)C[C@H](O)C(C)=C1C3(C)C)[C@]1(OC(C)=O)CO[C@@H]1C[C@@H]2O [Baccatin III] | 0.968 |
| CC(C)[C@H](N)C(=O)N1CCC[C@H]1B(O)O [Talabostat mesylate] | 0.987 |
| COc1ccc(/C=C/c2cc(OC)cc(OC)c2)cc1 [Trimethoxystilbene] | 1.05 |
| CC(C)[C@]12O[C@H]1[C@@H]1O[C@]13[C@]1(O[C@H]1C[C@H]1C4=C(CC[C@@]13C)C(=O)OC4)[C@@H]2O [Triptolide] | 0.121 |
| CC1(C)C(C(=O)Nc2ccc(S(=O)(=O)c3ccc(NC(=O)C4C(C)(C)C4(C)C)cc3)cc2)C1(C)C | 0.839 |
| O=C(O)CNC(=O)C1C(=O)N(C2CCCCC2)C(=O)N(C2CCCCC2)C1=O [Daprodustat] | 1.04 |
| COc1cc([C@@H]2c3cc4c(cc3[C@H](O)[C@H]3COC(=O)[C@H]23)OCO4)cc(OC)c1O [4'-Demethylpodophyllotoxin] | 0.68 |
| CC1(C)C(=O)N(c2ccc(C#N)c(C(F)(F)F)c2)C(=O)N1CCCCO | 1.27 |
| CCc1c2c(nc3ccccc13)-c1cc3c(c(=O)n1C2)COC(=O)[C@]3(O)CC [7-Ethylcamptothecin] | 0.054 |
| C[C@H]1CCC2N(C1)C[C@H]1C3CC4[C@@H](CC(=O)C5C[C@@H](O)CC[C@@]54C)C3CCC1[C@]2(C)O (stereo not given in full) [Peiminine] | 1.12 |
| COc1ccc(/C=C2\CCCN=C2c2cccnc2)c(OC)c1 [GTS 21 dihydrochloride] | 1.13 |
